Assay results published in PubChem BioAssay (Tox21).
Values joined by “and” are separate entries in the source; they are usually repeats but may differ in a detail not shown here. Equal values may be shown once. Some structures have more than one record in an assay (separate samples or runs), and their calls can disagree. Active and inactive are the calls of the source. Unless noted, the call rests on the fitted dose curve; in most records, active means well fitted curve in the direction sought with a large enough effect in the repeat runs; inconclusive means weak or mixed curves; inactive means no such curve, though single readings can be large; an effect the other way counts as inactive or inconclusive.

Assays:
[1] = qHTS assay for small molecules that induce genotoxicity in human embryonic kidney cells expressing luciferase-tagged ATAD5 (AID 651632); further: nearly all actives have a fitted effect of over 15% in size; further: potency means the concentration at half of the fitted maximal effect
How it was run: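 ATAD5-luc HEK293T, 2,000 cells/well; cpd or DMSO pin-transferred; 16 hr, 37C/5% CO2; Amplite 30 min RT; luminescence.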

[2] = qHTS assay to test for compound auto fluorescence at 535 nm (green) in HEK293 cells (AID 720680)
[3] = qHTS assay for identifying genotoxic compounds that show differential cytotoxicity against isogenic chicken DT40 cell lines with known DNA damage response pathways - wild type cell line (AID 743012); further: nearly all actives have a fitted effect of over 60% in size; further: potency means the concentration at half of the fitted maximal effect
How it was run: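 Wild type DT40, 300 cells/well, ~0.5 h settle at 37 C/5% CO2; compounds in DMSO added by pintool; 40 h at 37 C/5% CO2; CellTiter-Glo, 30 min RT; luminescence.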

[4] = qHTS assay for identifying genotoxic compounds that show differential cytotoxicity against isogenic chicken DT40 cell lines with known DNA damage response pathways - Rev3 mutant cell line (AID 743014); further: nearly all actives have a fitted effect of over 55% in size; further: potency means the concentration at half of the fitted maximal effect
[5] = qHTS assay for identifying genotoxic compounds that show differential cytotoxicity against isogenic chicken DT40 cell lines with known DNA damage response pathways - Rad54/Ku70 mutant cell line (AID 743015); further: nearly all actives have a fitted effect of over 60% in size; further: potency means the concentration at half of the fitted maximal effect
[6] = qHTS assay to identify small molecule antagonists of the androgen receptor (AR) signaling pathway - cell viability counter screen (AID 743033; further: nearly all actives have a fitted effect of over 45% in size; further: potency means the concentration at half of the fitted maximal effect)
[7] = qHTS assay to identify small molecule antagonists of the thyroid receptor (TR) signaling pathway - cell viability counter screen (AID 743064); further: nearly all actives have a fitted effect of over 50% in size; further: potency means the concentration at half of the fitted maximal effect
How it was run: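 Same-well viability check: GH3.TRE-Luc cells stimulated with 1 nM T3 alongside test compound for 23.5 h, followed by CellTiter-Fluor fluorescence.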

[8] = qHTS assay to identify small molecule antagonists of the thyroid receptor (TR) signaling pathway (AID 743065); further: nearly all actives have a fitted effect of over 55% in size; further: potency means the concentration at half of the fitted maximal effect
How it was run: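 GH3.TRE-Luc rat pituitary cells carrying two TR response elements driving luciferase were plated for 4 h, given compound plus 1 nM T3 (final), and incubated 23.5 h at 37 C. ONE-Glo luminescence measured reporter inhibition; CellTiter-Fluor fluorescence tracked cytotoxicity.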

[9] = tested on: thyroid hormone receptor (rat, GH3 cells); assay: qHTS assay to identify small molecule agonists of the thyroid receptor (TR) signaling pathway (AID 743066; calls by dose curve)
[10] = molecular target: Estrogen receptor (Homo sapiens) (UniProt P03372); assay: qHTS assay to identify small molecule antagonists of the estrogen receptor alpha (ER-alpha) signaling pathway (AID 743069; active means well fitted curve in the direction sought with a large enough effect in the signal ratio in the repeat runs, not every such curve was filed as active; inconclusive means weak or mixed curves, or effect the other way; inactive means no such curve, though single readings can be large or run the other way; the % refers to the signal ratio)
How it was run: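 Estradiol-stimulated ER-alpha-UAS-bla HEK293 cells, 18 hr compound exposure at 37C. LiveBLAzer B/G substrate, 2 hr RT, fluorescence read.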

[11] = qHTS assay to identify small molecule antagonists of the estrogen receptor alpha (ER-alpha) signaling pathway - cell viability counter screen (AID 743074; calls by dose curve;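 further: HEK293 cells carrying ER-alpha-UAS-bla reporter stimulated with 17beta-estradiol; nearly all actives have a fitted effect of over 45% in size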; further: potency means the concentration at half of the fitted maximal effect)
[12] = molecular target: Estrogen receptor (Homo sapiens) (UniProt P03372); assay: qHTS assay to identify small molecule agonists of the estrogen receptor alpha (ER-alpha) signaling pathway (AID 743075; calls by dose curve;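 further: HEK293 GripTite cells with ER-alpha and UAS-driven beta-lactamase reporter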; further: potency means the concentration at half of the fitted maximal effect)
[13] = molecular target: Estrogen receptor (Homo sapiens) (UniProt P03372); assay: qHTS assay to identify small molecule agonists of the estrogen receptor alpha (ER-alpha) signaling pathway using the BG1 cell line (AID 743079); further: nearly all actives have a fitted effect of over 20% in size; further: potency means the concentration at half of the fitted maximal effect
[14] = molecular target: Peroxisome proliferator-activated receptor gamma (Homo sapiens) (UniProt P37231); assay: qHTS assay to identify small molecule agonists of the peroxisome proliferator-activated receptor gamma (PPARg) signaling pathway (AID 743094; active means well fitted activation curve with a large enough effect in the signal ratio in the repeat runs, not every such curve was filed as active; inconclusive means weak or mixed curves, or effect the other way; inactive means no such curve, though single readings can be large or run the other way; the % refers to the signal ratio)
How it was run: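 Beta-lactamase FRET fluorescence was the read-out after a 1 h room-temperature substrate step, following 17 h compound treatment at 37C of HEK293H cells expressing a UAS-driven bla reporter responsive to PPARg.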

[15] = molecular target: Nuclear receptor subfamily 1 group I member 2 (Rattus norvegicus) (UniProt Q9R1A7); assay: Rat pregnane X receptor (rPXR) activation by small molecules, qHTS assay (AID 1346983); settings: rPXR luciferase reporter cells, One-Glo luminescence, 24 h; max activation: stronger effect = higher value; further: nearly all actives have a fitted effect of over 20% in size
How it was run: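 Cell-based rPXR luciferase reporter assay, 2,000 cells per well, rested 5hr at 37 C before compound addition in DMSO, then 24 hr at 37 C. One-Glo reagent was added and luminescence read after 30 min at room temperature.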

[16] = molecular target: Nuclear receptor subfamily 1 group I member 2 (Homo sapiens) (UniProt O75469); assay: CYP3A4 induction through human pregnane X receptor (PXR) by small molecules, qHTS assay (AID 1346984); further: nearly all actives have a fitted effect of over 40% in size
How it was run: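 Luminescence readout: luciferase signal after One-Glo (30 min, room temperature), following 3 h at 37C with 3uM final Luciferin-IPA P450 substrate. Cells were DPX-2 (HepG2, PXR/CYP3A4-luc co-transfected) dosed for 24 h.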

[17] = molecular target: Nuclear receptor subfamily 1 group I member 2 (Homo sapiens) (UniProt O75469); assay: Human pregnane X receptor (PXR) activation by small molecules, qHTS assay (AID 1346985); further: nearly all actives have a fitted effect of over 40% in size
How it was run: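 DPX-2 cells (HepG2 co-transfected with a PXR response element and a CYP3A4-promoter luciferase construct) were seeded at 2,000 per well, rested 5 hr at 37C, then exposed to DMSO-dissolved compounds for 24 hr. Activation was read as luciferase luminescence.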

[18] = qHTS assay for small molecules that induce genotoxicity in human embryonic kidney cells expressing luciferase-tagged ATAD5 - cell viability (AID 651634; calls by dose curve; further: nearly all actives have a fitted effect of over 25% in size; further: potency means the concentration at half of the fitted maximal effect)
How it was run: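 Fluorescence from CellTiter-Fluor, reporting protease activity within live cells, served as the viability read-out. HEK293T cells carrying luciferase-tagged ATAD5 had been treated with compound for 15.5 hr at 37C.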

[19] = qHTS assay to test for compound auto fluorescence at 460 nm (blue) in HepG2 cell free culture (AID 720685)
How it was run: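 Compound (23 nL) or DMSO pinned into cell-free MEM with 10% FBS; blue fluorescence read at 405/460 nm excitation/emission, expressed as auto-fluorescence equivalency to triamterene.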

[20] = qHTS assay for small molecule disruptors of the mitochondrial membrane potential (AID 720635); further: potency means the concentration at half of the fitted maximal effect
How it was run: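 HepG2 cells (2,000/well) attached overnight at 37C, then took compound for 1 hr at 37C, 5% CO2. Mito-MPS dye was added for 30 min; fluorescence was read at 490/535 nm (monomers) and 540/590 nm (aggregates).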
On the % scale 0 is the no-effect control and ±100 the full control effect.

Chain of Estrogen receptor (Homo sapiens) (P03372 whole entry, looked up): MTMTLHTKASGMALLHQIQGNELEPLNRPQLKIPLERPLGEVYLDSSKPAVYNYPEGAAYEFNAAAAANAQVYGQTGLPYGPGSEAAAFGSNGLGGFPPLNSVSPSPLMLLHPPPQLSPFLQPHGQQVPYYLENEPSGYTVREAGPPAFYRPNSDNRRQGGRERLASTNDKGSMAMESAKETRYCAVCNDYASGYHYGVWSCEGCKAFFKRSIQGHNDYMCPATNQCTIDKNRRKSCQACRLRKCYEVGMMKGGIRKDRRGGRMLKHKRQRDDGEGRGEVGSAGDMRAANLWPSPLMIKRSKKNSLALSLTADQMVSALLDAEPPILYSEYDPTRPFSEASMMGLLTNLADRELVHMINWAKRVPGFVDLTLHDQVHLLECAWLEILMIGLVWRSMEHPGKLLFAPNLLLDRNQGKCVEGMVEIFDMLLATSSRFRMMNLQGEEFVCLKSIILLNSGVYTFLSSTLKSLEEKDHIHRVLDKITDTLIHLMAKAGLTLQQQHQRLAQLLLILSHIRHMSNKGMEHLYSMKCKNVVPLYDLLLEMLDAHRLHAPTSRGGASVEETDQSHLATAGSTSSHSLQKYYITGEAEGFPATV
Chain of Nuclear receptor subfamily 1 group I member 2 (Rattus norvegicus) (Q9R1A7 whole entry, looked up): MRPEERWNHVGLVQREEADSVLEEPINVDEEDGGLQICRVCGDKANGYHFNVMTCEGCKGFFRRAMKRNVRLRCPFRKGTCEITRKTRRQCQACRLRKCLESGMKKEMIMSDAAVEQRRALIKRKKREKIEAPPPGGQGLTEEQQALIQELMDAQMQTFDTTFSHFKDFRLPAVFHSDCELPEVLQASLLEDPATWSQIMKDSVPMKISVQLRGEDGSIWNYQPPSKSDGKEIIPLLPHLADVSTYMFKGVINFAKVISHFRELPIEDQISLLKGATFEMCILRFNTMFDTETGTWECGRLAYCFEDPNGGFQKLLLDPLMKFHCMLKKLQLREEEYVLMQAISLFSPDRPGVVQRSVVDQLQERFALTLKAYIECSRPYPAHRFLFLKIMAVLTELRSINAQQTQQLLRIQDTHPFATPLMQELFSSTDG
Chain of Peroxisome proliferator-activated receptor gamma (Homo sapiens) (P37231 whole entry, looked up): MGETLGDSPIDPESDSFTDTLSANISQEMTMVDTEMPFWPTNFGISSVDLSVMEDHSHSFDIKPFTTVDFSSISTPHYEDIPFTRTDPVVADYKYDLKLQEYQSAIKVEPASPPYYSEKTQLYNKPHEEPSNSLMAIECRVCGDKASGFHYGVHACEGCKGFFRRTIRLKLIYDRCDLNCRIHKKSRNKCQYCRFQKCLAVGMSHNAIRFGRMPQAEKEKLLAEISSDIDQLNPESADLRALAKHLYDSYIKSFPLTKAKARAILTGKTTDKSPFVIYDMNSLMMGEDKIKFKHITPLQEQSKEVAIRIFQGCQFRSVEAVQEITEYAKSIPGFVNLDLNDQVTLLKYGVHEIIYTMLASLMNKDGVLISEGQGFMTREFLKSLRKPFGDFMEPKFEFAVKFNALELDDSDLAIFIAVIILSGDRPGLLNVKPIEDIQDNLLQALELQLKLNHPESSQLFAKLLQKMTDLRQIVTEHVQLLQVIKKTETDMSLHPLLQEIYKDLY

CN[C@H]1C[C@@H](N)[C@H](O)[C@@H](O[C@@H]2O[C@H](CO)[C@H](O)[C@@H]3OC4(O[C@H]23)O[C@H](C(N)CO)[C@H](O)[C@H](O)[C@H]4O)[C@@H]1O (stereo not given in full)
active: Potency [8] 11.9 µM
inactive: Potency [1] | Potency [2] | Potency [3] | Potency [4] | Potency [5] | Potency [6] | Potency [7] | Potency [9] | Potency [10] | Potency [11] | Potency [12] | Potency [13] | Potency [14] | max activation [15] -3.01% | Potency [16] | Potency [17]

COc1ccc2c3c1O[C@H]1C(=O)CC[C@H]4[C@@H](C2)N(C)CC[C@]314
inactive: Potency [1] | Potency [18] | Potency [2] | Potency [19] | Potency [3] | Potency [4] | Potency [5] | Potency [6] | Potency [7] | Potency [9] | Potency [10] | Potency [12] | Potency [13] | Potency [14] | max activation [15] -2.81% | Potency [16] | Potency [17]

[2H]C([2H])([2H])[C@H](N)Cc1ccccc1
inactive: Potency [1] | Potency [2] | Potency [19] | Potency [3] | Potency [4] | Potency [5] | Potency [6] | Potency [7] | Potency [8] | Potency [9] | Potency [10] | Potency [11] | Potency [12] | Potency [13] | Potency [14] | max activation [15] -6.9% | Potency [16] | Potency [17]

O=C(CS(=O)C(c1ccccc1)c1ccccc1)NO (stereo not given)
inactive: Potency [1] | Potency [18] | Potency [20] | Potency [2] | Potency [19] | Potency [3] | Potency [4] | Potency [5] | Potency [7] | Potency [8] | Potency [9] | Potency [10] | Potency [11] | Potency [12] | Potency [13] | Potency [14] | max activation [15] -2.68% | Potency [16] | Potency [17]

O=C1CCO1
inactive: Potency [1] | Potency [18] | Potency [20] | Potency [2] | Potency [3] | Potency [4] | Potency [5] | Potency [6] | Potency [7] | Potency [8] | Potency [9] | Potency [10] | Potency [12] | Potency [13] | Potency [14] | max activation [15] -0.633% | Potency [16] | Potency [17]

CC(=O)OO
inactive: Potency [1] | Potency [18] | Potency [20] | Potency [2] | Potency [19] | Potency [3] | Potency [4] | Potency [5] | Potency [6] | Potency [7] | Potency [8] | Potency [9] | Potency [10] | Potency [11] | Potency [12] | Potency [13] | Potency [14] | max activation [15] -0.773% | Potency [16] | Potency [17]

Cc1ccccc1-n1c(C)nc2ccccc2c1=O
inactive and 24.1 µM (active): Potency [7]
inactive: Potency [1] | Potency [18] | Potency [20] | Potency [2] | Potency [6] | Potency [8] | Potency [9] | Potency [10] | Potency [11] | Potency [12] | Potency [14] | max activation [15] 9.97% | Potency [16] | Potency [17]
inactive and 53.9 µM (active): Potency [13]
active: Potency [3] 42.8 µM | Potency [4] 53.9 µM | Potency [5] 60.4 µM

C=CCN(C1=NCCN1)c1c(Cl)cccc1Cl
inactive: Potency [1] | Potency [18] | Potency [20] | Potency [2] | Potency [3] | Potency [4] | Potency [5] | Potency [6] | Potency [7] | Potency [8] | Potency [9] | Potency [10] | Potency [11] | Potency [12] | Potency [14] | max activation [15] -3.97% | Potency [16] | Potency [17]
active: Potency [13] 11.9 µM

c1ccccc1
inactive: Potency [1] | Potency [18] | Potency [2] | Potency [19] | Potency [3] | Potency [4] | Potency [5] | Potency [6] | Potency [7] | Potency [8] | Potency [9] | Potency [10] | Potency [11] | Potency [12] | Potency [13] | Potency [14]

CCC1(C)CC(=O)NC(=O)C1
inactive: Potency [1] | Potency [20] | Potency [19] | Potency [3] | Potency [4] | Potency [5] | Potency [6] | Potency [7] | Potency [8] | Potency [9] | Potency [10] | Potency [11] | Potency [12] | Potency [13] | Potency [14] | max activation [15] 0.0054% | Potency [16] | Potency [17]

C[C@H]1CC[C@]2(NC1)O[C@H]1C[C@H]3[C@@H]4CC[C@H]5C[C@@H](O[C@@H]6O[C@H](CO)[C@H](O[C@@H]7O[C@H](CO)[C@@H](O)[C@H](O[C@@H]8OC[C@@H](O)[C@H](O)[C@H]8O)[C@H]7O[C@@H]7O[C@H](CO)[C@@H](O)[C@H](O)[C@H]7O)[C@H](O)[C@H]6O)CC[C@]5(C)[C@H]4CC[C@]3(C)[C@H]1[C@@H]2C
active: Potency [1] 1.33 µM | Potency [18] 7.5 µM | Potency [20] 1.97 µM | Potency [3] 1.88 µM | Potency [4] 2.37 µM | Potency [5] 2.37 µM | Potency [6] 4.77 µM | Potency [7] 2.37 µM | Potency [8] 2.37 µM | Potency [11] 10.7 µM | Potency [12] 9.52 µM [inconclusive]
inactive: Potency [2] | Potency [19] | max activation [15] -24.3% | Potency [16] | Potency [17]

CCC(C)(S(=O)(=O)CC)S(=O)(=O)CC
inactive: Potency [1] | Potency [18] | Potency [2] | Potency [4] | Potency [5] | Potency [6] | Potency [7] | Potency [8] | Potency [9] | Potency [10] | Potency [11] | Potency [12] | Potency [13] | Potency [14] | max activation [15] -2.56% | Potency [16] | Potency [17]

CN(C)CCCCCCN(C)C
inactive: Potency [20] | Potency [2] | Potency [19] | Potency [3] | Potency [4] | Potency [5] | Potency [6] | Potency [7] | Potency [8] | Potency [9] | Potency [11]
